In PubChem BioAssay (NCI):
Compounds without any hit were thinned out: in the full panel of roughly 79,000, 15% have a hit. Unmarked numbers belong to inactive results. Active and inactive are the calls of the source. Rule as the data show it: active = growth inhibition above about 70%; inactive = the rest. Where a SMILES comes first, the peptide text is derived from it. Bridges are numbered along the chain shown (N, C = ends). [ ]: non-standard residue; d: D form. The star is where a group is joined. Cbz = O=C(OCc1ccccc1)*; Aib = CC(C)(N)C(=O)O; OBn = c1ccc(CO*)cc1; βAla = NCCC(=O)O

How the values were obtained:
[1] = NCI Yeast Anticancer Drug Screen. Data for the rad50 strain (AID 155);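 also: 0% = growth of vehicle-only cultures of the same strain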; details: S. cerevisiae rad50 strain growth inhibition; at 50.0 µM; stronger effect = higher value
Procedure, shortened: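 Readout: growth inhibition relative to vehicle-treated cultures. Compound exposure was carried out in a genetically defined yeast strain deficient in DNA damage repair.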

[2] = NCI Yeast Anticancer Drug Screen. Data for the mec2-1 strain (AID 157); details: S. cerevisiae mec2-1 strain, at 50.0 µM, stronger effect = higher value
Procedure, shortened: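 Vehicle-treated cultures served as reference for growth inhibition of compound-exposed mec2-1 yeast.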

[3] = NCI Yeast Anticancer Drug Screen. Data for the sgs1 mgt1 strain (AID 161);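 also: 0% = growth of cultures given vehicle only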; details: S. cerevisiae sgs1 mgt1 strain, at 50.0 µM, stronger effect = higher value
Procedure, shortened: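 Test agents were incubated with a DNA-repair-mutant yeast strain. Growth was then read and compared against vehicle-treated controls.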

[4] = NCI Yeast Anticancer Drug Screen. Data for the cln2 rad14 strain (AID 165);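 also: 0% = growth equal to vehicle treated cultures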; details: S. cerevisiae cln2 rad14 strain, at 50.0 µM, stronger effect = higher value
Procedure, shortened: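 Each compound was tested on cln2 rad14 yeast. Inhibition of growth was calculated against vehicle-exposed controls.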

[5] = NCI Yeast Anticancer Drug Screen. Data for the bub3 strain (AID 167); details: S. cerevisiae bub3 mutant strain, at 50.0 µM, stronger effect = higher value
Procedure, shortened: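 Readout: yeast growth inhibition, expressed relative to vehicle-only wells. The test organism is a mutant strain from a panel with lesions in DNA repair or checkpoint genes.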

[6] = NCI Yeast Anticancer Drug Screen. Data for the mlh1 rad18 strain (AID 175); details: S. cerevisiae mlh1 rad18 strain growth inhibition; at 50.0 µM; stronger effect = higher value
Procedure, shortened: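 Vehicle-treated cultures served as the reference for growth inhibition in a yeast strain carrying DNA damage repair alterations exposed to each compound.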

SMILES | growth inhibition [1] [%] | growth inhibition [2] [%] | growth inhibition [3] [%] | growth inhibition [4] | growth inhibition [5] | growth inhibition [6] [%]
CC1=C(c2ccco2)C(c2ccco2)OC1=O (configuration not stated) | 8.45 | 27.2 | 15.9 | -16.6% | 18.3% | -7.3
CCOC(=O)CC(C(=O)OCC)C(C(=O)OCC)C(=O)OCC (configuration not stated) | 41.9 | -4.1 | 19.6 | 3.4% | 29.8% | 13.6
Cc1cc(N)ccc1N=Nc1ccc(Sc2ccc(N=Nc3c(S(=O)(=O)O)cc4cc(S(=O)(=O)O)c(N=Nc5ccc([N+](=O)[O-])cc5)c(N)c4c3O)cc2)cc1 | -77 | -27.9 | -32.4 | -95.8% | -65.8% | -27.9
c1ccc2c(c1)CCCN2c1nc(N2CCCC2)nc(N2CCOCC2)n1 | -11.6 | -21.8 | 4.4 | 7.25% | 5.45% | -8.25
Oc1ccc(Br)cc1C1Nc2ccccc2S1 (configuration not stated) | 0.65 | 6.15 | 0.4 | -28.3% | 5.15% | -1.85
N/N=C(\C(=O)Nc1ccc(Cl)cc1Cl)C(c1cnc2ccccc2n1)[N+](=O)[O-] (configuration not stated) | 12.5 | -21.9 | -3.6 | -20.6% | -9.45% | 0.45
CC[N+](C)(CC)CCl | -49.2 | -17.9 | -20.8 | -45.4% | 7.6% | -1.65
O=[N+]([O-])c1ccc(Cn2on2-c2ccccc2)cc1 | 8.55 | 21.1 | 9.1 | -16.7% | 24.4% | -23.9
CC1(C)C(=NNc2ccccc2)C(C)(C)C1=NNc1ccccc1 | 14.8 | 63 | 15.5 | 79.9% (active) | 96.2% (active) | 33
CCCCCCCC/C=C\CCCCCCCC(=O)OCCN(CCOC(=O)CCCCCCC/C=C\CCCCCCCC)C(=O)c1ccccc1 | -12.9 | -1.2 | -17.9 | -20.2% | -9.9% | -2.65
CCOC(=O)C(C(=O)/C=C\c1ccccc1)(C(c1ccccc1)c1ccccc1)C(c1ccccc1)c1ccccc1 | -9.7 | 14.7 | 5 | -38.5% | 2.9% | 2.1
CC1(C)OC2C(C(=O)O)OC(n3cnc4c(N)ncnc43)C2O1 (configuration not stated) | -3.35 | -12.2 | -9.7 | -2.05% | -21.6% | -0.7
Cc1c(NC(C)C)ccc(NC(C)C)c1C | 35.3 | 27.6 | 26.3 | 17% | 25.2% | 43.2
CC(N)/C(N)=N/O (configuration not stated) | 11.2 | 4.9 | -0.95 | -2.45% | 18.4% | 15
N=C(N)SCCCN | -1.7 | -14.7 | -3.6 | 2.95% | -36% | 29.1
CCOC(=O)CC(C(=O)OCC)c1ccccc1 (configuration not stated) | -3.4 | 10.2 | -5.4 | -6.35% | 9.85% | -19.4
CC1(C)NC(=O)C(NC(=O)C(CC(=O)OCc2ccccc2)NC(=O)OCc2ccccc2)CCCCNC(=O)CCNC1=O (configuration not stated) (Cbz-D(OBn)K[Aib][βAla]; lactam 2-C; configuration not given here) | -0.7 | -11.6 | -7.95 | 20.4% | -2.35% | 1.3
O=C(O)CSc1n[nH]c(-c2ccccc2O)n1 | -1.1 | 2.5 | 17.8 | 17.5% | 9.6% | 7.25
Cc1ccc(S(=O)(=O)c2ccc(C)cc2[N+](=O)[O-])c([N+](=O)[O-])c1 | -58.1 | -52.1 | -25.4 | -6.2% | -19.9% | -44.6

SMILES | growth inhibition [1] [%] | growth inhibition [2] [%] | growth inhibition [3] [%] | growth inhibition [4] | growth inhibition [5] | growth inhibition [6] [%]
NC(CCC(=O)Nc1cccc2ccccc12)C(=O)O (configuration not stated) | 27.6 | 1.65 | 16.5 | 12.4% | 17.2% | -3.15
COC(=O)c1cc(CN(C)C)c(O)c(CN(C)C)c1 | -20.3 | -10.8 | -34 | -3.7% | 2% | -29
CCOC(=O)/C(C#N)=C/c1ccc(Cl)cc1 | -5.3 | -11.7 | -13.1 | 0.85% | -34.4% | -0.65
Cc1nccc2cccc(CNC(C)C)c12 | 3.7 | 2.7 | 4.1 | 7% | -11.2% | -4.25
S=c1[nH]n(-c2ccccc2)c(=S)s1 | -28.7 | -41.1 | -4.95 | -1.15% | 15.3% | -22.6
NC(=O)c1nnn2c1nc(N)c1cc(Cl)ccc12 | -28.4 | -26.6 | -9.55 | -18.4% | -27.6% | -22.6
N#Cc1nc(C2=C(Cl)c3ccccc3OC2)[nH]c1C#N | 40 | 42.9 | 46.5 | 56.5% | 50.6% | 31.8
O=c1c2cc(Br)ccc2n(C2OC(CO)C(O)C(O)C2O)c(=S)n1-c1ccccc1 (configuration not stated) | 30.6 | 28.4 | 31.7 | 34.5% | 50.5% | 24.9
COc1ccc(C(=O)c2ccc(Cl)cc2)c(O)c1OC | -5.85 | -6.55 | -1.7 | 3.9% | 19.4% | -9.4
CCC(=O)c1cc(-c2ccccc2)nc2ccc(OC)cc12 | 2.6 | 1.2 | 11.5 | -23.4% | -12.2% | -24.4
C/C(=C\c1ccccc1)C(O)C(=O)c1nc2ccc(Cl)cc2[nH]c1=O (configuration not stated) | 10.3 | -15.4 | 6.15 | 26% | -14.2% | 6.55
Nc1nc(-c2cccc(S(=O)(=O)O)c2)c([N+](=O)[O-])c(=O)[nH]1 | -10 | -8.05 | -15.7 | 10.2% | -24.6% | 17.6
CCN(CC)C(N)=Nc1cc2ccccc2c2ccccc12 | -16.5 | -22.8 | -16.9 | -45.5% | 8.55% | 5.25
c1ccc2c(c1)CCCN2c1nc(N2CCCCC2)nc(N2CCOCC2)n1 | 12.9 | -17.9 | 22.6 | 22.1% | 11.6% | 20.1
CCOC(=O)Cc1n[nH]c(=O)c2ccccc12 | -21.6 | 1.4 | 1.2 | -21.4% | -21.8% | -6.95
O=C(CSc1nnc(Cc2ccccc2)o1)Nc1ccc(Cl)cc1Cl | -18.8 | -41 | -41.3 | -10.7% | -10.2% | -14
Cc1ccc(N2C(=O)c3ccccc3NC2(C)CCl)cc1 (configuration not stated) | 4.55 | -9.25 | 10.9 | -3.7% | 33.1% | 1.3
NC(=O)C1CC(I)C2CC1C(=O)O2 (configuration not stated) | 1.45 | -4.3 | -4.45 | 4.3% | 0.35% | -6.5
